Experiment [1] can be described thus: binders of probe aFSTL3 on microarray, primary screen, stem cell growth factor project, biochemical, small-molecule microarray, fluorescence 635/667 (AID 1064).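 Also: measures binding of the biotinylated anti-FSTL3 antibody to printed compounds.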 The following applies: higher = more signal.
Experiment [2] is described as follows: binders from COS7 lysate, DM2A8 probe, primary screen, torsin A project, cell lysate, small-molecule microarray, fluorescence 635/667 (AID 1065). The settings on record: higher = more signal, COS7 lysate expressing mutant human TOR1A.
Experiment [3] can be described thus: binders of probe aFGF2 on microarray, primary screen, stem cell growth factor project, biochemical, small-molecule microarray, fluorescence 635/667 (AID 1067).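 Also: measures binding of biotinylated aFGF2 protein to printed compounds on slides; z-score merges feature fluorescence and signal-to-noise across triplicate slides.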 The following applies: higher = more signal.
Experiment [4] is described as follows: binders of probe aFGF10 on microarray, primary screen, stem cell growth factor project, biochemical, small-molecule microarray, fluorescence 635/667 (AID 1071).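 Also: score merges 667 nm spot intensity and signal to noise from triplicate slides.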 The settings on record: higher = more signal.
For experiment [5], the target named is Neurogenic locus notch homolog protein 2 (Homo sapiens) (UniProt Q04721). The experiment in a line: Notch2 binders on small-molecule microarrays, primary screen, biochemical, small-molecule microarray, 635 nm fluorescence, stem cell growth factors (AID 1073). The following applies: Notch2 binding, higher = more signal.
Neurogenic locus notch homolog protein 2 (Homo sapiens), sequence (Q04721 whole entry, looked up, canonical isoform): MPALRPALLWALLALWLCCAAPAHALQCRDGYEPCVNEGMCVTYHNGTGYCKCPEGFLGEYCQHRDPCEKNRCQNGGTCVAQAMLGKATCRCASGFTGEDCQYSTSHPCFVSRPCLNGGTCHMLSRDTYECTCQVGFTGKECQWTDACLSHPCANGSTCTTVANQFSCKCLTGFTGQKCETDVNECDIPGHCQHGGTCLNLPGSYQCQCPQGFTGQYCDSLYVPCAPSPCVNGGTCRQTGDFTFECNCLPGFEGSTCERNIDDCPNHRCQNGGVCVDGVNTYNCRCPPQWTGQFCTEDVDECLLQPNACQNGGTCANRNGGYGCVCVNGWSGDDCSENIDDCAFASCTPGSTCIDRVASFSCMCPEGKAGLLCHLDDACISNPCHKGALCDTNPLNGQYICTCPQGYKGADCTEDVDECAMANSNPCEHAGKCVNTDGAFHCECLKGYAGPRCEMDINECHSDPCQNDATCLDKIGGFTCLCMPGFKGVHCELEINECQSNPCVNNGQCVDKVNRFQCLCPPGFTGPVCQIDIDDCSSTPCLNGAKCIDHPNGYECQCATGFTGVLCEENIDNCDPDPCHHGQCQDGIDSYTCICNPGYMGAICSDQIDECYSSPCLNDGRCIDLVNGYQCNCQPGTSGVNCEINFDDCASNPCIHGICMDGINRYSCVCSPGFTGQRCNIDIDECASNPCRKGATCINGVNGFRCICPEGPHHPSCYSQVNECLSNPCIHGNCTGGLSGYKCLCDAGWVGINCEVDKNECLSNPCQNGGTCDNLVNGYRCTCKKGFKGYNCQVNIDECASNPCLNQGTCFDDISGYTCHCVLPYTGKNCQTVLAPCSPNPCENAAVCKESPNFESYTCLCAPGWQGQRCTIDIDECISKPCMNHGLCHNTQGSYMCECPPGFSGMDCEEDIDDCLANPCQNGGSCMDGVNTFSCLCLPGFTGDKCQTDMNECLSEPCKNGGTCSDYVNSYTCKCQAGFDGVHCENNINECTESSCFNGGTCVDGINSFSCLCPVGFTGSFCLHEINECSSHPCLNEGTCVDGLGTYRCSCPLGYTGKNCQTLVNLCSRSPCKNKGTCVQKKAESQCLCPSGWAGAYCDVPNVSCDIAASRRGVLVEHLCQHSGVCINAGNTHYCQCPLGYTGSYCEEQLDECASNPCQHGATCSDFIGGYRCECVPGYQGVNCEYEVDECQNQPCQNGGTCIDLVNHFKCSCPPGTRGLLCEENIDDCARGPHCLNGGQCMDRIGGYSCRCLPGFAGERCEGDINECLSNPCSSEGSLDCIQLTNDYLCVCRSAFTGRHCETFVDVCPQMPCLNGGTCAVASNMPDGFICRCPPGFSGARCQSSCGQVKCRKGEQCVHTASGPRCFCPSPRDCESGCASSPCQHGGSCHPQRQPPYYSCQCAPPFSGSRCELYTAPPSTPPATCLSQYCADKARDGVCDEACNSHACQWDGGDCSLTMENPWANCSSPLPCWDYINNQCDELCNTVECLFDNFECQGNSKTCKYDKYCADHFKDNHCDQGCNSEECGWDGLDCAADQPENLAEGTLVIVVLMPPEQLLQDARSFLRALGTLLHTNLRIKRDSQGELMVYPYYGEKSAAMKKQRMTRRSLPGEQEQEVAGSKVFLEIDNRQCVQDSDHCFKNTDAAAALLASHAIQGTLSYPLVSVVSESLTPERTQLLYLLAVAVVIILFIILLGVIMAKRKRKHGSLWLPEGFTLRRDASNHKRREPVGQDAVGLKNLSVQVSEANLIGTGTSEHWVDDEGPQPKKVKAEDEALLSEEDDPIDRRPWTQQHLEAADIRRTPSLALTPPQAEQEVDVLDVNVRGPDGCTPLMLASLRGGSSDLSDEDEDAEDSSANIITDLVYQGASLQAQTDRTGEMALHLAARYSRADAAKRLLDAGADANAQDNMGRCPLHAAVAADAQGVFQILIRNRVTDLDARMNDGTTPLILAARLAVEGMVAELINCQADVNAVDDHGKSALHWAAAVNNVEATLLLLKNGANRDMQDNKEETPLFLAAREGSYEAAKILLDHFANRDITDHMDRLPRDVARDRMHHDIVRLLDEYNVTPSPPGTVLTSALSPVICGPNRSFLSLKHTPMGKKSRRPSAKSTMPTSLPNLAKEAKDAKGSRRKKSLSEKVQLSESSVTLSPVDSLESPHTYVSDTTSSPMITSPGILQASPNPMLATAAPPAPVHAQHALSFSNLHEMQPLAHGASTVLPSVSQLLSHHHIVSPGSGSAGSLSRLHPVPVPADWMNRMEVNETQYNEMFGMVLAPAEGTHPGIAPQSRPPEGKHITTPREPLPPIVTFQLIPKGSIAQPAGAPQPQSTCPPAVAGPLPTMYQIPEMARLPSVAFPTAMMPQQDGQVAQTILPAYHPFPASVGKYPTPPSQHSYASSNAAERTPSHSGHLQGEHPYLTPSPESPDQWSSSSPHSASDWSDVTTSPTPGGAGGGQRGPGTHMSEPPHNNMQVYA
Experiment [6] has as its target Pro-neuregulin-1, membrane-bound isoform (Homo sapiens) (UniProt Q02297). Put plainly: NRG1 binders on small-molecule microarrays, primary screen, psychiatric disease protein project, biochemical, small-molecule microarray, fluorescence 635/667 (AID 1075).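 Also: score combines 667 nm spot fluorescence with signal to noise.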 The settings on record: NRG1 binding, 635 nm fluorescence, higher = more signal.
Experiment [7] has as its system Neuregulin-1 EGF-like domain. Put plainly: binders of neuregulin-1 EGF-like domain, primary screen, biochemical, small-molecule microarray, 635 nm fluorescence (AID 1081).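 Also: binding of the protein to compounds printed on small-molecule microarray slides.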 The following applies: small-molecule microarray binding, higher = more signal.
A short description of experiment [8]: FRG1 promoter luciferase signal modulators, primary screen, FRG1 inhibition for FSHD, cell-based, C2C12 myotubes, firefly/Renilla luciferase, luminescence (AID 1084). The following applies: higher = more signal, called active from +8 up or from −8 down.
Experiment [9] in a line: binders of probe aFST on microarray, primary screen, stem cell growth factor project, biochemical, small-molecule microarray, fluorescence 635/667 (AID 1086).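 Also: score merges 667 nm fluorescence with signal-to-noise of each printed compound spot.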 The settings on record: higher = more signal.
Experiment [10] can be described thus: binders of probe aHhip on microarray, primary screen, stem cell growth factor project, biochemical, small-molecule microarray, fluorescence 635/667 (AID 1087).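 Also: score merges spot fluorescence at 667nm with spot signal to noise ratio.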 The settings on record: higher = more signal.
Experiment [11] relates to PRMT1 (protein arginine N-methyltransferase 1). Put plainly: PRMT1 binders on small-molecule microarrays, primary screen, biochemical, small-molecule microarray, 635 nm fluorescence (AID 1088).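 Also: binding of Prmt1 protein to compounds spotted on small-molecule microarray slides.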 The following applies: small-molecule microarray binding, higher = more signal.
Experiment [12] can be described thus: yeast growth modulation, basal conditions, primary screen, YJM789 clinical isolate, OD600, 24 h (AID 1089).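 Also: growth of clinical yeast isolate S. cerevisiae YJM 789 seeded 1000 cells per well; test concentration not given here.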 The following applies: S. cerevisiae YJM789 growth, higher = more signal, called active from +8 up or from −8 down.
Experiment [13] is described as follows: fission yeast growth modulation, primary screen, strain 972, OD600, 24 h, no modulator (AID 1090).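 Also: basal condition with compound alone and no growth modifier present; test concentration not given here.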 The settings on record: S. pombe 972 growth, higher = more signal, called active from +8 up or from −8 down.
Experiment [14] can be described thus: S. cerevisiae growth modulation with rapamycin, primary screen, strain BY4716, OD600, 96 h (AID 1091). Also: test concentration not given here. The settings on record: higher = more signal, called active from +8 up or from −8 down.
Experiment [15] concerns the target Torsin-1A-interacting protein 2 (Homo sapiens) (UniProt Q8NFQ8). Put plainly: LULL1 binders on small-molecule microarray, primary screen, cell lysate, human LULL1 lysate, 635/667 nm fluorescence (AID 1092).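 Also: score merges per-feature 667 nm fluorescence with signal-to-noise.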 The settings on record: hLULL1 lysate binding, 635 nm fluorescence, higher = more signal.
Experiment [16] can be described thus: E. coli growth modulation, two-sided OD650, primary screen, E. coli filamentation project, strain DRC41, 24 h (AID 1093).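 Also: MC1000 strain lacking acrAB efflux and sulA so SOS filamentation is blocked; test concentration not given here.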 The following applies: OD650, 24 h, higher = more signal, called active from +8 up or from −8 down.
Experiment [17] is described as follows: small-molecule microarray binders of probe aLefty2, primary screen, biochemical, biotinylated probe, 635/667 nm fluorescence (AID 1094).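 Also: score merges spot fluorescence near 667 nm with spot signal-to-noise ratio.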 The settings on record: higher = more signal.
Experiment [18] concerns Noggin (protein binding on small-molecule microarray). The experiment in a line: Noggin binders on small-molecule microarray, primary screen, biochemical, 635/667 nm fluorescence (AID 1095).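 Also: score merges 667 nm feature fluorescence with signal to noise over triplicate slides.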 The settings on record: 635 nm fluorescence, higher = more signal.
For experiment [19], the target named is Neurogenic locus notch homolog protein 3 (Homo sapiens) (UniProt Q9UM47). Put plainly: NOTCH3 binders on small-molecule microarray, primary screen, biochemical, 635/667 nm fluorescence (AID 1096). The settings on record: NOTCH3 binding, 635 nm fluorescence, higher = more signal.
Experiment [20] is described as follows: small-molecule microarray binders of probe aEGFR, primary screen, biochemical, biotinylated probe, 635/667 nm fluorescence (AID 1097).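 Also: probe is a biotinylated anti-EGFR antibody binding compounds printed on slides; score combines fluorescence near 667 nm and signal to noise of each spot.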 The following applies: higher = more signal.

Each structure is given as a SMILES string. The source made the active and inactive calls.

Pro-neuregulin-1, membrane-bound isoform (Homo sapiens), sequence (Q02297 whole entry, looked up, the tested form may be a part, canonical isoform): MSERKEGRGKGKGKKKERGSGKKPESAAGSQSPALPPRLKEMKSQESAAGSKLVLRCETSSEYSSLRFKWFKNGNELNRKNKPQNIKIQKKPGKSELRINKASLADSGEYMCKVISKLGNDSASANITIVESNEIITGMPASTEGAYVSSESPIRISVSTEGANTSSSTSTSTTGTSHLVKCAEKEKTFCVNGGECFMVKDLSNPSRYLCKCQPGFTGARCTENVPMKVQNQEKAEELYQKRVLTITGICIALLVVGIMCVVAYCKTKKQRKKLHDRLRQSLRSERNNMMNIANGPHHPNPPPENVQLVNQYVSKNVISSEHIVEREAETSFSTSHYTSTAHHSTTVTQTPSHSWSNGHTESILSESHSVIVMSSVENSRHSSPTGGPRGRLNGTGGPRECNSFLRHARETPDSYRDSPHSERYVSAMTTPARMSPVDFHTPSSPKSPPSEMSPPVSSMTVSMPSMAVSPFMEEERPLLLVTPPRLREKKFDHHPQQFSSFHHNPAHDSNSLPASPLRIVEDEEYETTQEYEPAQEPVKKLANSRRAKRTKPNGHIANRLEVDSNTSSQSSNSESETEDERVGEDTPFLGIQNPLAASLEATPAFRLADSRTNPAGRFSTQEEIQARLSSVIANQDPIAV
Torsin-1A-interacting protein 2 (Homo sapiens), sequence (Q8NFQ8 whole entry, looked up): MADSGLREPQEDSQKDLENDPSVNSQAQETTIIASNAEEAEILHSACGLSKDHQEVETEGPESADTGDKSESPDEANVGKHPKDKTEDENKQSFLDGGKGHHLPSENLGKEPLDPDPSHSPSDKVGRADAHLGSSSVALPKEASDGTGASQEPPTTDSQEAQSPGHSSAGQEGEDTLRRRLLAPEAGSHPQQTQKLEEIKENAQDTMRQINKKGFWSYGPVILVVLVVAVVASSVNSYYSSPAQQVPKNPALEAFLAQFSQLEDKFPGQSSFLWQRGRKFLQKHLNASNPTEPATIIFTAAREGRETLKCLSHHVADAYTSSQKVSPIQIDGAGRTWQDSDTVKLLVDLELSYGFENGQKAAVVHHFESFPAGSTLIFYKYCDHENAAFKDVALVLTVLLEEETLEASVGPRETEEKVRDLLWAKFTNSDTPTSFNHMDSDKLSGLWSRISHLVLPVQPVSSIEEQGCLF

For the molecule `CCCC=C(CCC)[C@@H](NC(=O)c1cccs1)c1ccc(C(F)(F)F)cc1`, the composite z-score in experiment [1] was 0.251; in experiment [2] it was 0.654; in experiment [3] it was -0.0515; in [4], 0.383; in [5] it was 1.43; in experiment [6], 0.393. The composite z-score in [7] is 0.729; in experiment [9], 1.46; in experiment [10], -0.132; in experiment [11], 1.03; in experiment [15], 0.109; in experiment [17] it was 0.291. For the same molecule, the composite z-score in experiment [18] is 0.989; in experiment [19], 1.09; in [20] it was 0.315. Further, the z-score in [8] was 2.26 (inactive); in experiment [12], -0.522 (inactive); in [13] it was -2.1 (inactive); in [14], -0.851 (inactive); in experiment [16], -0.649 (inactive).
With `O=C(NC1CC1)[C@@H]1c2ccccc2C(=O)N(Cc2ccccc2Cl)[C@H]1c1ccc(CO)cc1`, the composite z-score in experiment [1] is -0.255; in [2] it was 0.256; in experiment [3], -0.104; in experiment [4] it was 0.486; in experiment [5] it was 0.532; in experiment [6], 0.93. Further, the composite z-score in experiment [7] was 1.32; in [9], 0.882; in [10], -0.15; in experiment [11] it was 1.54; in [15], 2.77; in experiment [17], 0.161. Besides, the composite z-score in experiment [18] came out at 1.02; in experiment [19] it was 1.11; in experiment [20], 0.0103. Also, the z-score in experiment [8] is -2.22 (inactive); in experiment [12], -2.17 (inactive); in experiment [13] it was -2.52 (inactive); in experiment [14], -1.66 (inactive); in experiment [16] it was 4.01 (inactive).
`C#C[C@H](O[Si](C#Cc1ccc(Oc2ccccc2)cc1)(C(C)C)C(C)C)c1ccccc1`: the composite z-score in [1] was -0.247; in experiment [2], 1.27; in [3] it was -0.0613; in experiment [4] it was 0.853; in experiment [5], 1.25; in experiment [6], 0.206. Further, the composite z-score is 0.801 in experiment [7]; 0.315 in experiment [9]; -0.0994 in experiment [10]; 1.23 in experiment [11]; 1.02 in experiment [15]; -0.0666 in [17]. Besides, the composite z-score in [18] was 0.531; in experiment [19], 0.185; in experiment [20] it was -0.0286. Besides, the z-score in experiment [8] was 0.297 (inactive); in experiment [12], -0.824 (inactive); in [13], -19.1 (active); in experiment [14] it was -0.42 (inactive); in experiment [16], -0.547 (inactive).
Regarding `CC(C)C(=C=CC[C@H](O)c1ccc(OCCO)cc1)CCO`, the composite z-score in [1] was -0.0762; in [2], 0.887; in [3], -0.1; in experiment [4] it was 0.904; in experiment [5], 0.255; in experiment [6], 1.69. For the same molecule, the composite z-score was 0.895 in [7]; 0.326 in experiment [9]; -0.0994 in [10]; 1.55 in experiment [11]; 2.22 in experiment [15]; -0.0113 in experiment [17]. Also, the figures for the composite z-score in [18], in experiment [19] and in experiment [20] were 1.37, -0.0409 and -0.12, respectively. Moreover, the z-score in [8] was 0.305 (inactive); in experiment [12], -1.83 (inactive); in [13] it was -1.27 (inactive); in experiment [14], -0.768 (inactive); in [16], -0.327 (inactive).
Take `C=CCOC(=O)[C@@H]1[C@H]2C(=O)O[C@H](c3ccccc3)[C@H](c3ccccc3)N2[C@H](c2ccc(OCCOC(=O)[C@@H]3C[C@@H]4C(=O)NCC(=O)N4[C@@H]3c3ccc(O)cc3)cc2)[C@@]12C(=O)Nc1ccc(I)cc12`: the composite z-score in experiment [1] is -0.415; in [2], 0.778; in [3], 0.0428; in [4], 0.371; in experiment [5], 0.364; in [6] it was 1.04. Also, the composite z-score in experiment [7] is 1.26; in experiment [9], 0.0347; in experiment [10], -0.0391; in experiment [11], 1.55; in experiment [15], 2.54; in [17] it was -0.171. Further, the composite z-score in [18] was 1.58; in experiment [19] it was 0.859; in [20], -0.154. In addition, the z-score was 1.12 (inactive) in experiment [8]; 0.218 (inactive) in [12]; 0.985 (inactive) in experiment [13]; 2.85 (inactive) in [14]; 0.5 (inactive) in experiment [16].

These data come from PubChem BioAssay.
